Out of some 52,000 compounds screened, about 4,300 (8.3%) were called active. Rule as the data show it: active = survival mostly below about 52% (no sharp cut-off); inactive = mostly above about 56%. The entries come from a sample that favours actives as a whole.
System: DeltatarO mutant
Assay: S. aureus survival, RN4220 and DeltatarO strains – OD600, teichoic acid synthesis inhibitors, primary screen (AID 463173)
Settings: S. aureus RN4220 wild type/DeltatarO growth, OD600, 18 h, active compounds read low, screened at 18.75 µg/mL (by protocol)

SMILES	survival
Cc1nn(-c2ccc(F)cc2)c(-n2cccc2)c1C(=O)NCCc1ccc(Cl)cc1	68% (inactive)
Cc1cccc(C)c1NC(=O)C(=O)NCC(c1cccnc1)N1CCc2ccccc21 (stereo not drawn)	62% (inactive)
Clc1ccc(-c2nc3ncccn3c2Nc2ccc3c(c2)OCCO3)cc1	89% (inactive)
Cc1ncc(CO)c2c1Oc1nc(-c3ccccc3Cl)nc(SCc3ccccc3F)c1C2	72% (inactive)
CC1CCC(NC(=O)c2ccc3c(c2)N(Cc2ccccc2F)C(=O)c2ccccc2S3(=O)=O)CC1 (stereo not drawn)	74% (inactive)
COc1ccc(NC(=O)Cn2nnc(C(=O)Nc3ccc(C)c(F)c3)c2N)cc1Cl	118% (inactive)
CC(CCc1ccccc1)NC(=O)Cn1c(=O)nc(-c2ccccc2)c2cc(Cl)ccc21 (stereo not drawn)	80% (inactive)
CCOc1ccc(C(c2c(O)cc(C)n(CCOC)c2=O)N2CCC(C)CC2)cc1 (stereo not drawn)	73% (inactive)
COc1ccc(-c2cc(C(F)(F)F)nc(NCc3ccccc3)n2)cc1OC	42% (active)
COc1cccc(CNC(=O)CCn2nc(C)c3c(C)n(-c4ccccc4)nc3c2=O)c1	83% (inactive)
O=C(/C=C/c1ccccc1)Nc1ccc2c(c1)OCCO2	76% (inactive)
COC(=O)c1ccc(Cl)cc1NC(=O)N1CC2CCCN2c2ccccc21 (stereo not drawn)	71% (inactive)
CCOC(=O)c1ccc(N2C(=O)c3n[nH]c(-c4ccco4)c3C2c2ccc(O)cc2)cc1 (stereo not drawn)	40% (inactive)
Cc1ccc(CCNS(=O)(=O)c2c(C)nc3sc(C)c(C)n3c2=O)cc1	82% (inactive)
Cc1ccc(NC(=O)N2CCN(c3cc(-c4noc(C)n4)ccc3C)CC2)c(F)c1	-5% (active)
c1coc(-c2nc3ccccn3c2Nc2ccc3c(c2)OCCO3)c1	53% (active)
O=C(CCSCc1ccccc1Cl)NCc1ccc(F)cc1Cl	8% (active)
Cc1cccc(OCCCCn2c(C3CC(=O)N(c4ccc(C)cc4C)C3)nc3ccccc32)c1 (stereo not drawn)	47% (inactive)
COc1ccc(C(=O)N2CC(=O)Nc3ccc(C)cc3C2c2ccccc2)cc1OC (stereo not drawn)	61% (inactive)
Cc1ccc2oc(-c3cc(NC(=O)c4cccs4)cc(C)c3O)nc2c1	138% (inactive)

SMILES	survival
COc1ccc(-c2nc(-c3ccccc3)c(-c3ccccc3)[nH]2)cc1Br	59% (inactive)
O=C(CCCCn1c(=O)c2ccccc2n(CC(=O)Nc2ccc(F)cc2F)c1=O)NCCc1ccccc1	92% (inactive)
CCOC(=O)N1CCc2c(sc3c2c(=O)n(CCc2ccccc2)c(=O)n3Cc2c(F)cccc2Cl)C1	85% (inactive)
Cc1ccc(NC(=O)C2CCN(S(=O)(=O)c3c(C)noc3C)CC2)cc1	105% (inactive)
CC1CCN(C(=O)CSc2nc(-c3ccc(F)cc3)cc(C(F)(F)F)n2)CC1	37% (active)
COc1ccccc1NC(=O)N1CCN(Cc2ccccc2)CC1	87% (inactive)
O=C(NCc1ccccc1)C(c1ccco1)N(C(=O)c1csnn1)c1ccccc1 (stereo not drawn)	81% (inactive)
Cc1ccc(C)c(-c2[nH]c3c(c2-c2c(-n4cccc4)n(C)c(=O)[nH]c2=O)c(=O)[nH]c(=O)n3C)c1	59% (active)
COC(=O)c1c(Oc2ccc(Br)cc2)nnc(-c2ccccc2)c1-c1ccccc1	85% (inactive)
Cc1cccc(N2CCN(C(c3ccccc3)c3nnc(-c4ccccc4Cl)o3)CC2)c1C (stereo not drawn)	51% (inactive)
O=C(CCCCn1c(=O)c2ccccc2n(Cc2ccccc2F)c1=O)NCc1ccccc1Cl	97% (active)
O=C(Nc1nnc(S(=O)(=O)N2CCCC2)s1)c1ccccc1F	28% (active)
COc1ccc(CNS(=O)(=O)c2cnc(N)nc2)c(OC)c1	83% (inactive)
CC(C)NC(=O)c1ccc2c(c1)nc1n2CCCCC1	91% (inactive)
Cc1ccccc1-c1nn2c(=O)cc(CN3CCN(C(=O)c4ccc(C(C)(C)C)cc4)CC3)nc2s1	97% (inactive)
COc1ccc(/C=C/C(=O)Nc2ccc3nc(N4CCCCC4)cc(C)c3c2)cc1OC	43% (active)
CCOc1ccc(C(=O)c2cn(CC(=O)Nc3ccc(OC)cc3)c3cc4c(cc3c2=O)OCCO4)cc1	82% (inactive)
CCOC(=O)c1c(NC(=O)c2cc(=O)c3c(C)cc(C)cc3o2)sc2c1CCC2	61% (inactive)
COC(=O)c1ccccc1NC(=O)Cn1c(=O)n(CCC(=O)NCc2ccccc2OC)c(=O)c2ccccc21	82% (inactive)
Cc1ccc(CNC(=O)CCCCCn2c(=O)c3sccc3n(CC(=O)N3CCCCC3C)c2=O)cc1 (stereo not drawn)	48% (active)

SMILES	survival
CCn1ccc2cc(S(=O)(=O)N3CCC(C(=O)NCc4ccc(OC(C)C)cc4)CC3)ccc21	95% (inactive)
COc1ccc(-c2noc(-c3ccc(NC4CCCCC4)c([N+](=O)[O-])c3)n2)cc1OC	68% (inactive)
CCN1C(=O)CC(C(=O)Nc2ccc(OC)cc2)SC1=Nc1ccc(C)c(C)c1 (stereo not drawn)	50% (inactive)
Cc1nccn1S(=O)(=O)c1c(C(C)C)cc(C(C)C)cc1C(C)C	86% (inactive)
O=C(COc1ccc(F)cc1)NCCc1nc2ccccc2[nH]1	57% (active)
CCN1c2ccccc2-c2nc(SCC(=O)Nc3cc(F)ccc3F)ncc2S1(=O)=O	118% (inactive)
Cc1cc(Nc2cccc(Cl)c2)nc2ccc(NC(=O)c3cccnc3)cc12	91% (inactive)
CCOC(=O)c1c(CC(C)C)csc1NC(C)=O	71% (inactive)
Cc1cc(C)cc(NC(=O)c2sc3nc[nH]c(=O)c3c2C)c1	91% (inactive)
Cc1cc(C)n(CCC(=O)Nc2ccc(Cl)cc2)n1	87% (inactive)
Cc1ccc(-c2noc(CNC(=O)c3ccc(C(C)(C)C)cc3)n2)cc1	79% (inactive)
CCOC(=O)C1CCN(C(=O)C2CCN(C3=NS(=O)(=O)C(c4ccc(C)cc4)=C3CC)CC2)CC1	115% (inactive)
COc1cccc(CNc2ncnc3onc(C)c23)c1	125% (inactive)
COC(=O)C1C(=O)C2=C(CC1C)Nc1ccccc1NC2c1ccc(N(C)C)cc1 (stereo not drawn)	79% (inactive)
CC(=O)Nc1cc(NC(C)=O)cc(-c2nc3ccccc3[nH]2)c1	83% (inactive)
CCOc1ccccc1CNC(=O)CCCn1c(=O)c2cccn2c2ccc(F)cc21	33% (active)
CSc1ncc(Cl)c(C(=O)NCc2ccc(C)cc2)n1	84% (inactive)
COCCCNC(=O)CCCn1c(=O)c2ccccc2n(CC(=O)Nc2ccc(C)cc2Cl)c1=O	96% (inactive)
